In PubChem BioAssay (EPA / NIEHS):
Results filed as inconclusive are left out. Calls of active or inactive are those of the source. How the source made its calls, unless noted: active means hit-call score of the fitted dose curve at least 0.9, where 1 is the maximum; inactive means score below 0.9.

What was measured:
[1] = target: human Retinoid X Receptor beta (RXRb), RXRB (gene 6257) (UniProt P28702); test: ATG_RXRb_TRANS: Attagene TRANS-FACTORIAL HepG2 Assay for human Retinoid X Receptor beta (RXRb) (AID 2283013; active means hit-call score of the fitted dose curve at least 0.9, where 1 is the maximum)
Chain of human Retinoid X Receptor beta (RXRb), RXRB (gene 6257) (P28702 whole entry, looked up, the tested form may be a part): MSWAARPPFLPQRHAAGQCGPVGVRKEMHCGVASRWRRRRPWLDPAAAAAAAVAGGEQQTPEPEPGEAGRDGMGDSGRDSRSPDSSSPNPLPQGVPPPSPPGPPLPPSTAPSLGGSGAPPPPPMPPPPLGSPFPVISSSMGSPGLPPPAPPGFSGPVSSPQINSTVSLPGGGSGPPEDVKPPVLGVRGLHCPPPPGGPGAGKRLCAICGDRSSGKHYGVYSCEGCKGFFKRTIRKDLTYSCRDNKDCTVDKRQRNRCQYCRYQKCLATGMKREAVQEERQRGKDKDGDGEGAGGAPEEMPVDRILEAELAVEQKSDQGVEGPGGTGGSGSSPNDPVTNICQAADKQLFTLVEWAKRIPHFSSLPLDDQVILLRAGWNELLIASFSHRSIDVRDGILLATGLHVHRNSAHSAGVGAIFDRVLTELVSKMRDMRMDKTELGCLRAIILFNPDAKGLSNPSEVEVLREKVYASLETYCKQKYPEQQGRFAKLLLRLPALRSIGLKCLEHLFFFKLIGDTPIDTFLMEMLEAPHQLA
Method in brief: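 Readout is reporter transcript induction after 24 h dosing. It is measured by RT-PCR of total RNA followed by fluorescent capillary electrophoresis. HepG2 liver cells carry transfected multiple reporter units driven by an exogenous RXRb-Gal4 fusion; activity is relative to DMSO.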

[2] = target: human Thyroid Receptor alpha (THRa1), THRA (gene 7067) (UniProt P10827); test: ATG_THRa1_TRANS: Attagene TRANS-FACTORIAL HepG2 Assay for human Thyroid Receptor alpha (THRa1) (AID 2283014; active means hit-call score of the fitted dose curve at least 0.9, where 1 is the maximum)
Chain of human Thyroid Receptor alpha (THRa1), THRA (gene 7067) (P10827 whole entry, looked up, the tested form may be a part): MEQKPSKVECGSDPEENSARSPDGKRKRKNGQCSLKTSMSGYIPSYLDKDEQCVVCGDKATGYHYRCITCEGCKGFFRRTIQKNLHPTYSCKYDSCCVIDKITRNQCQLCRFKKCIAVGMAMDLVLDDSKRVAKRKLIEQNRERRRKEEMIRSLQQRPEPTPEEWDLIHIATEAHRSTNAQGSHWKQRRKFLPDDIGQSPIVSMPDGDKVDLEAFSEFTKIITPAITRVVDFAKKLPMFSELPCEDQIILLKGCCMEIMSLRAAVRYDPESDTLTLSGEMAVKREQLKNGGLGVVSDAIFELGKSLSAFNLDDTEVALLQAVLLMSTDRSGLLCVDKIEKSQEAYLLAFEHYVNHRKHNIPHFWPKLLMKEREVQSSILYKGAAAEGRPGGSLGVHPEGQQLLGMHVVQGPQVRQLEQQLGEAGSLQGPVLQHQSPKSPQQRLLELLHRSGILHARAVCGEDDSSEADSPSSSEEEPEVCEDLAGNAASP
Method in brief: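 Transcripts from GAL4-UAS-driven reporters, measured after 24 h compound exposure by RT-PCR plus capillary electrophoresis of 6-FAM-labeled fragments, were fitted for gain of signal relative to DMSO. Cells: transiently transfected HepG2 expressing NR-Gal4 chimeras.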

[3] = read-out: E-selectin (Homo sapiens) (UniProt P16581); test: BSK_3C_Eselectin: BioMAP Diversity Plus: 3C Assay for Eselectin Biomarker Activity (AID 2283015); conditions: primary human endothelial cells (HUVEC); actives raise or lower the signal
Method in brief: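 E-selectin ELISA readout, fitted bidirectionally relative to DMSO, taken 24 h post-dosing in HUVEC cultures of the 3C system. Overt cytotoxicity tracked with sulforhodamine B staining of parallel wells.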

[4] = read-out: Interleukin-1 alpha (IL1a), IL1A (gene 3552); test: BSK_BE3C_IL1a: BioMAP Diversity Plus: BE3C Assay for Interleukin-1 alpha (IL1a) Biomarker Activity (AID 2283016); conditions: primary human bronchial epithelial cells; actives raise or lower the signal
Method in brief: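 IL-1a measured by ELISA after 24 h treatment of human primary bronchial epithelial cells, with gain or loss of signal fitted versus DMSO. Parallel cultures stained with SRB gauge overt cytotoxicity.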

[5] = read-out: Monocyte Chemoattractant Protein-1 (MCP1), CCL2 (gene 6347); test: BSK_3C_MCP1: BioMAP Diversity Plus: 3C Assay for Monocyte Chemoattractant Protein-1 (MCP1) Biomarker Activity (AID 2283017); conditions: primary human endothelial cells (HUVEC); actives raise or lower the signal
Method in brief: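 MCP-1 was measured by ELISA 24 h after dosing in primary HUVEC 3C cultures and fitted in both directions relative to DMSO; cytotoxicity was checked by SRB total-protein staining in parallel wells.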

[6] = read-out: Monocyte Chemoattractant Protein-1 (MCP1), CCL2 (gene 6347); test: BSK_4H_MCP1: BioMAP Diversity Plus: 4H Assay for Monocyte Chemoattractant Protein-1 (MCP1) Biomarker Activity (AID 2283018); conditions: primary human endothelial cells (HUVEC); actives raise or lower the signal
Method in brief: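 ELISA of MCP-1 (CCL2) 24 h after chemical dosing of HUVEC in the BioMAP 4H system. Gain or loss versus DMSO fitted; parallel SRB staining (560 nm) tracked overt cytotoxicity.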

[7] = read-out: Human Leukocyte Antigen - DR isotype (HLADR), HLA-DRA (gene 3122); test: BSK_3C_HLADR: BioMAP Diversity Plus: 3C Assay for Human Leukocyte Antigen - DR isotype (HLADR) Biomarker Activity (AID 2283019); conditions: primary human endothelial cells (HUVEC); actives raise or lower the signal
Method in brief: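 Bidirectional fitting against DMSO was applied to the HLA-DR ELISA signal from human umbilical vein endothelial cells, 24 h post-dose. Cytotoxicity came from parallel SRB total-protein staining; 3C proliferation was counted by SRB at 48 h.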

[8] = read-out: Interleukin-8 (IL8), CXCL8 (gene 3576); test: BSK_3C_IL8: BioMAP Diversity Plus: 3C Assay for Interleukin-8 (IL8) Biomarker Activity (AID 2283020); conditions: primary human endothelial cells (HUVEC); actives raise or lower the signal
Method in brief: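 IL-8 was measured by ELISA in HUVEC cultures 24 h after chemical dosing, with gain or loss of signal fitted relative to DMSO. Parallel SRB total-protein staining tracked overt cytotoxicity.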

[9] = read-out: Monokine induced gamma interferon (MIG), CXCL9 (gene 4283); test: BSK_3C_MIG: BioMAP Diversity Plus: 3C Assay for Monokine induced gamma interferon (MIG) Biomarker Activity (AID 2283021); conditions: primary human endothelial cells (HUVEC); actives raise or lower the signal;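 on AC50: MIG protein level measured by immunoassay in the treated endothelial cultures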
Method in brief: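 ELISA measurement of MIG in human umbilical vein endothelial cells 24 h after treatment. Cytotoxicity tracked by SRB staining in parallel cultures; gain or loss of signal fitted relative to DMSO.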

[10] = BSK_3C_SRB: Viability Assessment in the BioMAP Diversity Plus: 3C Assay (AID 2283023); conditions: primary human endothelial cells (HUVEC);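 further: fitted both ways against DMSO so a hit may be signal rise or drop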
Method in brief: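 Cytotoxicity readout in parallel HUVEC 3C cultures: after 24 h compound exposure, cells fixed with 10% TCA, stained with 0.1% SRB and read at 560 nm. Gain or loss relative to DMSO fitted.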

[11] = read-out: Matrix Metallopeptidase 1 (MMP1), MMP1 (gene 4312); test: BSK_BE3C_MMP1: BioMAP Diversity Plus: BE3C Assay for Matrix Metallopeptidase 1 (MMP1) Biomarker Activity (AID 2283024); conditions: primary human bronchial epithelial cells; actives raise or lower the signal
Method in brief: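 ELISA measurement of MMP-1 after 24 h compound exposure of primary human bronchial epithelial cells. Changes in either direction fitted relative to DMSO; parallel SRB staining checked overt cytotoxicity.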

[12] = read-out: Pselectin, SELP (gene 6403); test: BSK_4H_Pselectin: BioMAP Diversity Plus: 4H Assay for Pselectin Biomarker Activity (AID 2283026); conditions: primary human endothelial cells (HUVEC); actives raise or lower the signal
Method in brief: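 ELISA of surface P-selectin on HUVEC, 24 h after dosing, with parallel SRB staining (0.1% after 10% TCA fixation, 560 nm) for overt cytotoxicity. Activity fitted in both directions relative to DMSO.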

[13] = BSK_4H_SRB: Viability Assessment in the BioMAP Diversity Plus: 4H Assay (AID 2283027); conditions: primary human endothelial cells (HUVEC);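 further: cells exposed to compound for 24 h before staining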;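 on AC50: curves fitted both ways versus DMSO so AC50 may be loss or gain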
Method in brief: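 HUVEC, 24 h post-dose; 10% TCA fix, 0.1% SRB stain, A560 nm. Total protein = overt cytotoxicity, parallel to biomarker read. Bidirectional fit vs DMSO baseline.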

[14] = BSK_BE3C_SRB: Viability Assessment in the BioMAP Diversity Plus: BE3C Assay (AID 2283028); conditions: primary human bronchial epithelial cells
Method in brief: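 Cytotoxicity read-out: SRB (0.1%) staining of TCA-fixed (10%) human lung bronchial epithelial cells, absorbance 560 nm, 24 h post-dosing. Curves fitted both directions relative to DMSO.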

[15] = target: human Vitamin D Receptor (VDR), VDR (gene 7421) (UniProt P11473); test: ATG_VDR_TRANS: Attagene TRANS-FACTORIAL HepG2 Assay for human Vitamin D Receptor (VDR) (AID 2283022; active means hit-call score of the fitted dose curve at least 0.9, where 1 is the maximum)
Chain of human Vitamin D Receptor (VDR), VDR (gene 7421) (P11473 whole entry, looked up, the tested form may be a part): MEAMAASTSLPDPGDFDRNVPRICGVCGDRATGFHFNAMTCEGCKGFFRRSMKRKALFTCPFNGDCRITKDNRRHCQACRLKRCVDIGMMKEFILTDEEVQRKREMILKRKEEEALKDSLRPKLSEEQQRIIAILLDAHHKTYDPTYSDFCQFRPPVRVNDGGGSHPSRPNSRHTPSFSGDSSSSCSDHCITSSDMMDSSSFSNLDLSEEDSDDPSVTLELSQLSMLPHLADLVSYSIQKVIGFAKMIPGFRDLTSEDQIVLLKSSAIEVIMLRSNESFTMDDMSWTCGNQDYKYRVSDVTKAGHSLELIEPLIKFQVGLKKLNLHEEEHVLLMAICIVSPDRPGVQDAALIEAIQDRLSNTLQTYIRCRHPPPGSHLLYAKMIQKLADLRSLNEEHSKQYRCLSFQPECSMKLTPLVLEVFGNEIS
Method in brief: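 Transactivation by an exogenous VDR-Gal4 chimera in transiently transfected HepG2 cells was measured as reporter transcript level 24 hours after chemical treatment. RT-PCR products were analysed by capillary electrophoresis and fitted in the positive direction relative to DMSO.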

[16] = target: Retinoic acid receptor RXR-alpha (Homo sapiens) (UniProt P19793); test: ATG_RXRa_TRANS: Attagene TRANS-FACTORIAL HepG2 Assay for human Retinoid X Receptor alpha (RXRa) (AID 2283012; active means hit-call score of the fitted dose curve at least 0.9, where 1 is the maximum)
Chain of Retinoic acid receptor RXR-alpha (Homo sapiens) (P19793 whole entry, looked up, the tested form may be a part): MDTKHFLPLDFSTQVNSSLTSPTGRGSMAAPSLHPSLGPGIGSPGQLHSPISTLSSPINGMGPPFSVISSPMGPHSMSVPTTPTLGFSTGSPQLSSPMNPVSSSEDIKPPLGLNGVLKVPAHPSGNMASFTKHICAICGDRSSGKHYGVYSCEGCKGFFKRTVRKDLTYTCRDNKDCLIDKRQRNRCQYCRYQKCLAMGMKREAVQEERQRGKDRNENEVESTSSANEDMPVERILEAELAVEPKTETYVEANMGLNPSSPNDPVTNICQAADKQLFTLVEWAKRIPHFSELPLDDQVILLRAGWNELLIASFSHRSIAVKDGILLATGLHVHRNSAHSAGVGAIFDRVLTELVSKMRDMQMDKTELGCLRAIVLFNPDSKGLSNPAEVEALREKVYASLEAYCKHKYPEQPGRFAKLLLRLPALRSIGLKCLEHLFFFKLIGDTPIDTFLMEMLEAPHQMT
Method in brief: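 TRANS format reporting activity of exogenous RXRa-Gal4 chimera in transiently transfected HepG2, 24 h exposure. Reporter transcripts quantified by RT-PCR with capillary electrophoresis, with gain of signal scored relative to DMSO.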

[17] = read-out: Thrombomodulin, THBD (gene 7056); test: BSK_3C_Thrombomodulin: BioMAP Diversity Plus: 3C Assay for Thrombomodulin Biomarker Activity (AID 2283029); conditions: primary human endothelial cells (HUVEC); actives raise or lower the signal
Method in brief: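 ELISA measurement of thrombomodulin on HUVEC surface 24 h after chemical dosing; activity fitted in both directions relative to DMSO vehicle.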

[18] = BSK_3C_Vis: BioMAP Diversity Plus: 3C Assay for Morphology Visualization (AID 2283025); conditions: primary human endothelial cells (HUVEC);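 further: fitted both ways so gain or loss versus DMSO counts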;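 on AC50: light microscopy image of cell morphology used as background control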
Method in brief: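 Light-microscopy visualization of HUVEC cultures at 24 h post-treatment, with DMSO as baseline for bidirectional fitting.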

Measured: AC50

Chain of E-selectin (Homo sapiens) (P16581 whole entry, looked up): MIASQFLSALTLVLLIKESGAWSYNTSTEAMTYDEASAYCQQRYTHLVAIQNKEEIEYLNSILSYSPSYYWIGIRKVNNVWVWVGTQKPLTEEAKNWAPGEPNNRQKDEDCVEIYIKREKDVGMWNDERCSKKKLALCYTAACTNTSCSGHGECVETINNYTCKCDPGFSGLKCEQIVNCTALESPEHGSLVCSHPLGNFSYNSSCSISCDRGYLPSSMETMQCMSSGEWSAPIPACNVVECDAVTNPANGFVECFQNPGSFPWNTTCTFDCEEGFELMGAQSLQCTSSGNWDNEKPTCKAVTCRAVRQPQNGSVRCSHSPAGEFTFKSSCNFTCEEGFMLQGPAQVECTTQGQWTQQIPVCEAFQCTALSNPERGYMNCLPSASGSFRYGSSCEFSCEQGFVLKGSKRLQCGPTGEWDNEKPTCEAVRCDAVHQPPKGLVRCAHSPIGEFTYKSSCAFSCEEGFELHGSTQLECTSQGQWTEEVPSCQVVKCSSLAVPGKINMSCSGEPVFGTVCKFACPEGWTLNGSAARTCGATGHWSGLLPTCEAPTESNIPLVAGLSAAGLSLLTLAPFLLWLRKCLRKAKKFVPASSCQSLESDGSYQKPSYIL

CCOCCOC(C)=O
not listed: [15] | [16] | [17] | [18]
inactive: all other assays above

Cc1ccccc1[N+](=O)[O-]
not listed: [1] | [2] | [16] | [17] | [18]
inactive: all other assays above

ClC1=C(Cl)[C@]2(Cl)[C@@H]3[C@H]4C[C@H]([C@@H]5O[C@H]45)[C@@H]3[C@@]1(Cl)C2(Cl)Cl
active: [6] 5.75 µM | [7] 7.35 µM | [10] 9.88 µM | [11] 7.22 µM | [13] 3.97 µM
not listed: [17] | [18]
inactive: all other assays above

COc1ccc(O)c(C(C)(C)C)c1
active: [1] 8.56 µM
not listed: [16] | [18]
inactive: all other assays above

CCOC(=O)C(O)(c1ccc(Cl)cc1)c1ccc(Cl)cc1
inactive: [16] | [1] | [2] | [4] | [14] | [17]
active: [3] 32 µM | [5] 31 µM | [6] 25.3 µM | [7] 31.3 µM | [8] 31.1 µM | [9] 39.4 µM | [10] 34.5 µM | [11] 8.5 µM | [18] 37.3 µM | [12] 32.2 µM | [13] 32.2 µM

CO/C=C(/C(=O)OC)c1ccccc1COc1cccc(C(F)(F)F)n1
active: [1] 13.2 µM | [3] 7.64 µM | [5] 7.3 µM | [7] 9.84 µM | [8] 10.1 µM | [10] 20 µM | [13] 7.84 µM
inactive: all other assays above

CCCCCCCCOC(=O)c1ccccc1C(=O)OCCCCCCCC
active: [7] 12.9 µM
not listed: [2] | [15] | [17] | [18]
inactive: all other assays above

Clc1ccc(C(Cl)(Cl)Cl)cc1
not listed: [15] | [17] | [18]
inactive: all other assays above
